Data on 91 compounds can be found in PubChem BioAssay AID504333 (National Center for Advancing Translational Sciences (NCATS), 2011).

Out of some 360,000 compounds screened, about 16,000 (4.4%) were called active. Where a call stands in place of a potency, no number is given. Roughly 9% stayed inconclusive and do not appear here. Calls follow the shape of the dose curve; as a rule, active = well fitted inhibition curve with a large enough effect; inconclusive = small, poorly fitted or top-dose-only effect; inactive = no such curve, though single readings can be large or run the other way. This excerpt belongs to a sample that is enriched for actives.
Potency is read from the fitted curve at half-maximal effect.

The target in this assay is Bromodomain adjacent to zinc finger domain protein 2B (Homo sapiens) (UniProt Q9UIF8). The experiment in a line: qHTS Assay for Inhibitors of BAZ2B. Also: nearly all actives have a fitted effect of over 60% in size. The conditions noted are these: AlphaScreen BAZ2B-H3K14Ac peptide displacement; series mostly up to 114 µM. A digest of the protocol: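 In this displacement format the biotinylated H3(5-23) peptide acetylated at Lys14 serves as ligand at 50 nM, with BAZ2B at 50 nM in PBS pH 7.4 containing 0.01% Tween-20. Donor and acceptor beads are 10 ug/mL final.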
Bromodomain adjacent to zinc finger domain protein 2B (Homo sapiens), sequence (Q9UIF8 whole entry, looked up, the tested form may be a part): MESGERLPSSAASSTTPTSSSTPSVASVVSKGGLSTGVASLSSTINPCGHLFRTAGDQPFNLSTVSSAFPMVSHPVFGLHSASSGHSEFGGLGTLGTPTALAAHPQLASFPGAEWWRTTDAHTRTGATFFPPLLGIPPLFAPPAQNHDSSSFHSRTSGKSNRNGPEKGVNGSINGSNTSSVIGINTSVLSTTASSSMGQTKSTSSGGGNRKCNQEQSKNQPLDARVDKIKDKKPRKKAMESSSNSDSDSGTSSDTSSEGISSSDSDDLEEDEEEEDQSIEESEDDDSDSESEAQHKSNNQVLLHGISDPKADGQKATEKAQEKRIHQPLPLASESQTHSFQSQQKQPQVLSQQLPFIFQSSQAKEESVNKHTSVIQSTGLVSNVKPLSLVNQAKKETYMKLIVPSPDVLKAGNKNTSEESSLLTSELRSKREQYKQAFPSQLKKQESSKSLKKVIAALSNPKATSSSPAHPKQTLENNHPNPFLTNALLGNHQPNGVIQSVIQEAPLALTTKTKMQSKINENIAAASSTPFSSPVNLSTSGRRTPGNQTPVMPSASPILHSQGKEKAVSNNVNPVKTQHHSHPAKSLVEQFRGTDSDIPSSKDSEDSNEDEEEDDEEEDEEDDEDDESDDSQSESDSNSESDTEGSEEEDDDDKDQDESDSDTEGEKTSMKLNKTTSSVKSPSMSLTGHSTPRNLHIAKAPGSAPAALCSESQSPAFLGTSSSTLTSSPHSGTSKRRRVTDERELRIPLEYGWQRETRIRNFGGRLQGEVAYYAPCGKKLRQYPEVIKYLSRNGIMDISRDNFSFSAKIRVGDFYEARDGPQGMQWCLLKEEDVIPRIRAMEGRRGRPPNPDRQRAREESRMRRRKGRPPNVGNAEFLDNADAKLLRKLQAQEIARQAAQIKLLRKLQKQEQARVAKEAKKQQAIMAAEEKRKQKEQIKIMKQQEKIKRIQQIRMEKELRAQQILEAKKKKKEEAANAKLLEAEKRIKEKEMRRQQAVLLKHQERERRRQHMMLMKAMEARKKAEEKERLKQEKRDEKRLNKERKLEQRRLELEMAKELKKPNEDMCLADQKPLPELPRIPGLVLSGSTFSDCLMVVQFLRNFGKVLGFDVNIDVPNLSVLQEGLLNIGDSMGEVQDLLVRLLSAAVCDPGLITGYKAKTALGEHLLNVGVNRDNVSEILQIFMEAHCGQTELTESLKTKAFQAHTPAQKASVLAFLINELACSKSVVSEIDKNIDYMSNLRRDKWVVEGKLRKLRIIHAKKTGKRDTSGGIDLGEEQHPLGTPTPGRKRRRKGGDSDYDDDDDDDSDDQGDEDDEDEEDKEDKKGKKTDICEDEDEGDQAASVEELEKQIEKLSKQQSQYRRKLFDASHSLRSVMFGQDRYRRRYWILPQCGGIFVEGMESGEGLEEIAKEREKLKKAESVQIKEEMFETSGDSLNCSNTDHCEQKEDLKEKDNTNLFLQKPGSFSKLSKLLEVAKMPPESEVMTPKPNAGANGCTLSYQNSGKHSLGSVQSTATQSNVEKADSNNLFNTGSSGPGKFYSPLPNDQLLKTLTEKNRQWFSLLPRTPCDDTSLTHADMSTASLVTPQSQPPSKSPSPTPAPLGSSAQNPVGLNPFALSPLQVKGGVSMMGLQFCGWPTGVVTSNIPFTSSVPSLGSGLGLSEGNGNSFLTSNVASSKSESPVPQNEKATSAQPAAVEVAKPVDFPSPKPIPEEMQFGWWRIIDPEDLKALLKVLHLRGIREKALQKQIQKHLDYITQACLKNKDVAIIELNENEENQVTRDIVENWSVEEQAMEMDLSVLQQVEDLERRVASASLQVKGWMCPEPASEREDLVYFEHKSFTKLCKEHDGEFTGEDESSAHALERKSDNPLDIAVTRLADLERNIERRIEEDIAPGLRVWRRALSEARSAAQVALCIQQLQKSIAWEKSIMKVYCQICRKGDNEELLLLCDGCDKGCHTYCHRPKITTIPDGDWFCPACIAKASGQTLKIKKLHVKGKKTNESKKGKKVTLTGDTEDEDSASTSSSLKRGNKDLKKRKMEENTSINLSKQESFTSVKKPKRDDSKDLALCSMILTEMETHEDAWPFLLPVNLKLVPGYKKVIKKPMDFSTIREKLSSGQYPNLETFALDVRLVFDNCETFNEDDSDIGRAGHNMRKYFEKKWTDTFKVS
In the case of `COc1cccc(CNC(=O)c2ccc3c(c2)sc2nc(-c4cccc(OC)c4)cn23)c1`, the Potency entry is “inactive”. As for `COc1ccc(-c2nn(-c3ccccc3)cc2/C=C2/SC(=S)N(CCCC(=O)O)C2=O)c(C)c1`, the Potency was 50.1 µM (active). For the compound `Cc1ccc(/C=N/NC(=O)c2cc3ccccc3cc2O)o1`, the Potency entry is “inactive”. `CCc1cccc(C)c1Nc1c(-c2ccc(N(C)C)cc2)nc2ncccn12`: the Potency was 10 µM (active). The entry for `CCCCCC(=O)Nc1ccc(S(=O)(=O)Nc2ccc(Cl)nn2)cc1` is “inactive”.

As to `COc1ccc(-c2cc(=O)c3c(O)cc(O[C@@H]4O[C@H](CO[C@@H]5O[C@@H](C)[C@H](O)[C@@H](O)[C@H]5O)[C@@H](O)[C@H](O)[C@H]4O)cc3o2)cc1O`, the Potency result was “inactive”. For `COc1ccc(N2CCN(C(=O)c3ccc4c(Cl)c5c(nc4c3)CCCC5)CC2)cc1` the value was “inactive”; for `CCc1ccccc1NC(=O)Cn1c(=O)n(CC2CCC(C(=O)NCCc3ccccc3)CC2)c(=O)c2ccccc21` (stereo unspecified), “inactive”; for `COc1ccccc1NC(=O)c1cc(C2CC2)nc2c1c(C)nn2-c1ccc(C)cc1`, “inactive”. Consider `CCOc1ccccc1C(=O)NCc1ccc2c(c1)CCN2C(=O)c1ccc(F)cc1`, for which the Potency entry is “inactive”.

For the compound `O=C(CNC(=O)c1ccc2ccccc2c1)Nc1ncccc1O`, the Potency was 50.1 µM (active). For `CN(Cc1ccccc1)C(=O)CCS(=O)(=O)c1cc(Br)cc2c1N(C(=O)C1CC1)CC2` the value was “inactive”. As for `O=C1c2ccccc2C(=O)c2c1cccc2N1CCN(Cc2ccccc2)CC1`, the Potency was 5.01 µM (active).

With `COc1ccc(OC)c(NC(=O)CN(C)CCOc2ccc(Br)cc2)c1`, the Potency result is “inactive”. The figure for `Clc1ccccc1CSc1nnc(-c2ccco2)c(-c2ccco2)n1` is 14.1 µM (active); for `Cc1cc(C)c2oc(-c3cccc(NC(=O)c4cccc(F)c4)c3C)nc2c1` it is “inactive”. Turning to `Cc1cc(C(=O)N/N=C/c2ccc(O)c([N+](=O)[O-])c2)c(C)n1-c1ccc(F)cc1`, the Potency is 50.1 µM (active). With `CCc1cccc(NC(=O)CN(c2ccc(C)c(C)c2)S(=O)(=O)c2ccsc2C(=O)OC)c1`, the Potency entry is “inactive”. With `CN(C)c1ccc(N/C=C/C(=O)C(F)(F)F)cc1`, the Potency was 28.2 µM (active). With `COc1ccc(CNC(=O)CSc2n[nH]c(-c3ccc(F)cc3)n2)cc1`, the Potency result was “inactive”. Consider `O=C(Cc1ccccc1)NC(=S)Nc1ccc(N2CCCCC2)cc1`, for which the Potency is 12.6 µM (active). In the case of `Cc1cccc(NC(=O)CSc2nc(-c3ccco3)cc(C(F)(F)F)n2)c1C`, the Potency entry was “inactive”.

For `CCc1nnc(NS(=O)(=O)c2ccc(NS(=O)(=O)c3ccccc3)cc2)s1`, the Potency entry was “inactive”.

Regarding `C/C(=C\C(=O)c1ccccc1)Nc1cccc(O)c1`, the Potency is 50.1 µM (active). As for `Cc1[nH]n(C)c(=O)c1N=Nc1ccc(S(C)(=O)=O)cc1`, the Potency entry is “inactive”. Take `Cc1cc(C(=O)Nc2nnc(C3CC3)s2)c(C)s1`: the Potency result was “inactive”.

For `CCc1ccc(CN(Cc2ccco2)C(=O)COc2ccc(Cl)c(C)c2)cc1`, the Potency result was “inactive”. With `O=C(N/N=C/c1ccc(Br)o1)c1cncc(Br)c1`, the Potency entry was “inactive”. For `CN(C)S(=O)(=O)c1cccc(-c2nn(-c3ccccc3)cc2/C=C2\SC(=S)N(CC(=O)O)C2=O)c1` the value was 50.1 µM (active).

As for `COc1cc(C)cc(CN2CCC(Cc3ccccc3)CC2)c1O`, the Potency entry is “inactive”. Turning to `CC(=O)Nc1cccc(/C(C)=N/NC(=O)c2c(-c3ccccc3Cl)noc2C)c1`, the Potency entry is “inactive”.

As for `Oc1ccc(N=Cc2sc3ccccc3c2Cl)cc1`, the Potency is 31.6 µM (active). As to `CCOc1ccc(C(NC(=O)c2cc(OC)c(OC)c(OC)c2)c2cc(Cl)c3cccnc3c2O)cc1` (stereo unspecified), the Potency entry is “inactive”.

On to `Cn1c(=O)oc2cc(S(=O)(=O)CCC(=O)NCCc3ccc(Cl)cc3)ccc21`, for which the Potency result was “inactive”.

As to `COc1ccc(NC(=O)c2ccc3nc(C(C)C)oc3c2)cc1OC`, the Potency result is “inactive”.

Turning to `CCC1=NN2C(=N)/C(=C/c3cc(C)n(-c4ccccc4)c3C)C(=O)N=C2S1`, the Potency entry was “inactive”. Take `COC(=O)c1ccccc1NC(=O)Cn1c(=O)cc(C)c2c(C)nn(-c3cccc(Cl)c3C)c21`: the Potency entry is “inactive”. `C#CCOc1ccc(C2CC(=O)Nc3c2c(C)nn3-c2nc(C)cc(C)n2)cc1` (stereo unspecified): the Potency result was “inactive”. `Cc1ccc(Cn2c(C)c3cnn(CC(=O)NCc4ccccc4)c(=O)c3c2C)cc1`: the Potency entry is “inactive”. Take `O=C(NCCCO)c1nn(-c2ccc(Cl)cc2)nc1CO`: the Potency entry was “inactive”. Take `O=C(CSc1nc2c(c(=O)[nH]1)CN(Cc1ccc(F)cc1)CC2)Nc1ccccc1Cl`: the Potency entry was “inactive”. As for `CCOC(=O)c1ccc(NC(=O)CC2C(=O)N(c3cccc(OC)c3)C(=O)N2C2CCCCC2)cc1` (stereo unspecified), the Potency result was “inactive”.

In the case of `CCCc1nc2ccccc2c(=O)n1/N=C/c1ccc(O)c(O)c1`, the Potency is 56.2 µM (active).

Regarding `O=[N+]([O-])c1cccc(/C=N/Nc2ncc(Br)cn2)c1`, the Potency result was “inactive”.

In the case of `CC(=O)Nc1cccc(NC(=O)CSc2cn(CC(=O)N3CCCC3)c3ccccc23)c1`, the Potency entry was “inactive”. For the compound `Cc1ccc(NC(=O)c2oc3ccc(S(=O)(=O)N4CCCCC4)cc3c2C)cc1Cl`, the Potency entry was “inactive”. For `COc1cc(C(CC(=O)NCCC(C)C)N2Cc3ccccc3C2=O)cc(OC)c1OC` (stereo unspecified) the value was “inactive”; for `COc1ccc(OC)c(-c2nc(C(N)=O)c3c(n2)n(-c2ccc4c(c2)OCO4)c(=O)n3C)c1`, “inactive”; for `Cc1c(C)n(Cc2ccc(Cl)cc2)c2ccc(C(=O)NCCc3ccc(S(N)(=O)=O)cc3)cc12`, “inactive”. `Cc1cc(-c2ccc(C)c(S(=O)(=O)N3c4ccccc4CC3C)c2)on1` (stereo unspecified): the Potency result is “inactive”. `COc1cc2c(=O)c(S(=O)(=O)c3ccc(C(C)C)cc3)cn(Cc3ccccc3C)c2cc1OC`: the Potency result was “inactive”. In the case of `CCOc1ccc(S(=O)(=O)N2CCCCCC2)c2ccccc12`, the Potency result was “inactive”.

For `N/C(=N\OC(=O)Cc1ccccc1[N+](=O)[O-])c1ccc(Br)cc1`, the Potency result was “inactive”. For the compound `COc1ccc(-c2nc(Cn3c(=O)cc(C)c4c(C)nn(-c5ccccc5)c43)c(C)o2)cc1OC`, the Potency result was “inactive”. The entry for `Cc1cccc2c(=O)cc(CSc3ccccc3NC(=O)C(C)C)[nH]c12` is “inactive”; for `O=C(NCc1ccc(Cl)cc1)NCc1ccc(Cl)cc1` it is “inactive”; for `O=C(O)c1ccccc1NC(=O)c1ccccc1-c1ccccc1C(=O)O` it is “inactive”. Turning to `CSc1ccc(C2C(C(=O)Nc3ccccc3)=C(C)Nc3nc4ccccc4n32)cc1` (stereo unspecified), the Potency entry was “inactive”. With `CCC(CC)C(=O)N1CCc2cc(OC)c(OC)cc2C1COc1ccc(F)cc1` (stereo unspecified), the Potency result is “inactive”. As for `O=C(Nc1ccc(-c2nc3cc(NC(=O)c4ccccc4Cl)ccc3o2)cc1)c1ccccc1Cl`, the Potency entry was “inactive”. Turning to `COc1cc(OC)c(NC(=O)c2cnc(N3CCCC3)nc2C)cc1Cl`, the Potency entry was “inactive”. Turning to `COC(=O)c1ccc(-c2c(-c3ccccc3)ncc3cc(OC)c(OC)cc23)cc1`, the Potency was 56.2 µM (active). For `CCS(=O)(=O)c1ncc(N(Cc2ccc(F)cc2)Cc2ccco2)c(C(=O)Nc2cc(C)ccc2C)n1` the value was “inactive”; for `Cn1c(=O)c2c(SCC(=O)N3CCc4ccccc43)nc(-c3ccc(Cl)cc3)nc2n(C)c1=O`, “inactive”; for `O=C(Nc1ccc(S(=O)(=O)N2CCC(c3nc4ccccc4s3)CC2)cc1)c1ccccc1F`, “inactive”.

With `CC(C)Cn1c(C2CC(=O)N(c3ccccc3Cl)C2)nc2ccccc21` (stereo unspecified), the Potency entry is “inactive”. With `CC(=O)N(C)c1ccc(NC(=O)C(F)(F)F)cc1`, the Potency entry is “inactive”. Take `C/C(=C/c1ccccc1)C(=O)N1CCN(c2ccccc2)CC1`: the Potency was 56.2 µM (active). In the case of `C/C(=N\NC(=O)Cc1ccc(Cl)cc1)c1ccccn1`, the Potency is 44.7 µM (active). For `CN(C)CCOC1c2ccccc2-c2ccccc21` the value was “inactive”.

For the compound `Cc1ccc2ncc(C(=O)Nc3ccc(OC(F)(F)F)cc3)c(=O)n2c1`, the Potency entry was “inactive”. Regarding `Cc1ccc(N2CCN(c3ccc(C)cc3)C2c2ccccn2)cc1`, the Potency was 50.1 µM (active). For the compound `COc1ccc(NC(=O)COCc2cc(-c3ccco3)on2)cc1`, the Potency entry is “inactive”.

On to `CCOc1cc(C(=O)O)ccc1OCCOc1ccccc1`, for which the Potency entry is “inactive”.

With `CSc1nnc(SCc2nc3sc(C(=O)O)c(C)c3c(=O)[nH]2)s1`, the Potency is 50.1 µM (active). Turning to `COc1cc(NS(=O)(=O)c2ccc3c(c2)OCC(C(=O)N2CCCC2)O3)cc(OC)c1` (stereo unspecified), the Potency result was “inactive”.

`CCOc1ccc(C2c3[nH]c4ccccc4c3CCN2Cc2cccn2-c2ncccn2)cc1` (stereo unspecified): the Potency was 28.2 µM (active). As for `CC(=O)Nc1cccc(Oc2cc(C#N)c(C#N)cc2N2CCOCC2)c1`, the Potency entry was “inactive”.

With `CC(C)(C)N(CC#CCC(O)(c1ccccc1)C1CCCC1)CCO` (stereo unspecified), the Potency was 79.4 µM (active). As for `Cc1ccccc1CNC(=O)CSc1nnc(C)c2c(C)n(-c3ccccc3)nc12`, the Potency entry was “inactive”. Take `Cc1ccc(Nc2cc(C)nc3c(C)ccc([N+](=O)[O-])c23)cc1`: the Potency was 10 µM (active). The figure for `COC(=O)C(=Nc1ccccc1)/C(C(=O)C(=O)N(C)c1ccccc1)=C(\O)c1ccc(Cl)cc1` is 50.1 µM (active). With `Cc1ccc(OCCSc2nc3ccc(NC(=O)COc4ccc(C)cc4)cc3s2)cc1`, the Potency entry is “inactive”.

For the compound `Cc1cc(Cl)ccc1OCC(=O)N(Cc1ccc(N(C)C)cc1)C1CCS(=O)(=O)C1` (stereo unspecified), the Potency was 35.5 µM (active).

`CCOc1ccc(-n2c(O)c(/C=N/Nc3nnc(C)c(=O)[nH]3)c3ccccc3c2=O)cc1`: the Potency was 12.6 µM (active). Regarding `COc1ccc(-c2nc(SCC(=O)N3CCCC3)n[nH]2)cc1`, the Potency result was “inactive”. Turning to `Cc1ccc(N(CC(=O)NCC(C)c2ccccc2)S(=O)(=O)N(C)C)cc1` (stereo unspecified), the Potency result is “inactive”. Consider `CCOc1ccccc1C(=O)NC1(C(F)(F)F)NC(=O)N(CCc2ccc(OC)c(OC)c2)C1=O` (stereo unspecified), for which the Potency result was “inactive”. The entry for `CCOc1ccc(CNC(=O)C2CCN(c3nnc(-n4cccc4CNc4ccc(C)cc4)s3)CC2)cc1OC` is “inactive”; for `Cc1ccc(CNC(=O)CSc2c3c(nc4cc(Cl)ccc24)CCCC3)cc1` it is “inactive”; for `Cc1cccnc1NC(=O)c1cccc(S(=O)(=O)N2CCN(c3ccc(F)cc3)CC2)c1` it is “inactive”.
